From PubChem BioAssay
TrxR1 substrate – qHTS Assay for Substrates of Mammalian Selenoprotein Thioredoxin Reductase 1 (TrxR1): qHTS; Thioredoxin reductase 1, cytoplasmic (Rattus norvegicus), O89049; purified TrxR1 substrate turnover, NADPH consumption readout; Potency, µM (series often up to 114 µM), inactives show top-dose activity change, negative = substrate turnover; 0.01% of 390,000 active; AID 588456, 2011; note: % is set by controls: 0 for no effect and ±100 for the full control effect; nearly all actives have a fitted effect of over 50% in size
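Rat TrxR1, dispensed at 90 nM, was prereduced with 400 uM NADPH (final) for 5 min at ~22 deg C, then incubated with compound 15 min before 400 uM selenite. A first-read NADPH fluorescence drop versus no-compound background flagged substrates.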
IDH1 R132H inh – qHTS for Inhibitors of mutant isocitrate dehydrogenase 1 (IDH1): qHTS; 0.093% of 390,000 active; Isocitrate dehydrogenase [NADP] cytoplasmic (Homo sapiens), O75874; AID 602179, 2012; IDH1-R132H enzyme, NADPH consumption, diaphorase/resazurin fluorescence; Potency, µM (top dose mostly 76.6 µM), for inactives: top-dose activity change, negative = inhibition, actives largely listed as inhibitors; note: % is set by controls: 0 for no effect and ±100 for the full control effect; nearly all actives have a fitted effect of over 65% in size
Target sequence (O75874 whole entry R132H, stated change not applied): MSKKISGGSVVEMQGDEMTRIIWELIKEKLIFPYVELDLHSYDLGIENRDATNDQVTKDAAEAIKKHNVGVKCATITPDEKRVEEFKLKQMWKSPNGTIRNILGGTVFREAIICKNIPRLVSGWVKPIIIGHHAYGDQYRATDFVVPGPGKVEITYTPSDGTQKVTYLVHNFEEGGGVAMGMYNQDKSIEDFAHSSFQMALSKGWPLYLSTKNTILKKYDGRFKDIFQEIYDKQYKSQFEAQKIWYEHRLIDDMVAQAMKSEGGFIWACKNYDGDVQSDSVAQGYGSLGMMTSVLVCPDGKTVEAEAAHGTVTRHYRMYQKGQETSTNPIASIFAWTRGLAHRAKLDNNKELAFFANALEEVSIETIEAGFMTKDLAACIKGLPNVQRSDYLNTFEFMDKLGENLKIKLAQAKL
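IDH1-R132H (0.5 ug/mL dispensed) in pH 7.5 Tris buffer was preincubated 30 min with compound, then given a substrate mix of 0.016 mM NADPH and 2 mM alpha-KG for 80 min at room temperature; remaining NADPH was read by diaphorase/resazurin fluorescence.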
A549 tox – Nrf2 qHTS screen for inhibitors: counterscreen for cytotoxicity; Potency, µM (highest dose often 46 µM), for inactives: top-dose activity change, negative = cytotoxicity, usual class: inhibitors; A549 ARE-Fluc cells, CellTiter-Fluor viability, 18-24 h; 0.16% of 390,000 active; AID 504648, 2011; note: % is set by controls: 0 for no effect and ±100 for the full control effect
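A549 ARE_Fluc cells in 5% FBS OPTI-MEM were exposed to compounds in concentration-response for 18-24 h at 37 deg C. Viability was read by CellTiter-Fluor fluorescence (Ex 405/Em 525) after 30 min, before the luciferase read.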
Nrf2 block – Nrf2 qHTS screen for inhibitors; A549 ARE-Fluc reporter, luciferase luminescence, 18-24 h; Potency, µM (doses to about 46 µM), without a hit: at the top dose activity change, negative = inhibition, hits mostly inhibitors; 2.1% of 360,000 active; note: % is set by controls: 0 for no effect and ±100 for the full control effect; nearly all actives have a fitted effect of over 60% in size
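A549 ARE_Fluc cells (5000/well, 5% FBS OPTI-MEM) pre-incubated 2 h, then treated with compounds 18-24 h at 37C/5% CO2 in concentration-response. CellTiter-Fluor viability read first; BugLite luciferase luminescence after 15 min at room temperature gives Nrf2 activity.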
rTrxR1 inhibitor – qHTS Assay for Inhibitors of Mammalian Selenoprotein Thioredoxin Reductase 1 (TrxR1): qHTS | Thioredoxin reductase 1, cytoplasmic (Rattus norvegicus), O89049 | AID 588453, 2011 | Potency, µM (highest dose often 114 µM), inactives show at the top dose activity change, negative = inhibition, usual class: inhibitors | recombinant rTrxR1, NADPH fluorescence consumption, selenite substrate | 1% of 390,000 active; note: % is set by controls: 0 for no effect and ±100 for the full control effect; nearly all actives have a fitted effect of over 65% in size
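Rat TrxR1 (90 nM in the dispensed reagent) was pre-reduced with 400 uM NADPH for 5 min at room temperature, then incubated with compound for 15 min. After 400 uM selenite was added, NADPH fluorescence (Ex 340/Em 450 nm) was followed for 8 min.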
Mito fusion yeast – qHTS Assay for Small Molecule Inhibitors of Mitochondrial Division or Activators of Mitochondrial Fusion; S. cerevisiae fusion-defective mutant growth rescue, CellTiterGlo 48 h; Potency, µM (highest dose often 46.1 µM), for inactives: top-dose growth rescue (activation), usual class: activators; 0.23% of 320,000 active; AID 485298, 2010; note: % of control where 0% means no effect; nearly all actives have a fitted effect of over 45% in size
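Compounds are tested for their ability to restore growth of mitochondrial fusion-defective yeast strains at non-permissive 37C in YPEG medium over 48 hours. Viability is quantified by luciferase luminescence.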
* = called active by the depositor; ? = inconclusive; nt = no result shown; [ ] = another dose, or the depositor's remark. This is a sample that favours compounds with a hit; in the whole collection about 3.1% have one here. Calls come from the whole dose curve; as a rule, active = well fitted curve in the direction sought with a large enough effect; inconclusive = small, poorly fitted or top-dose-only effect, or another doubt; inactive = no such curve, though single readings can be large; an effect the other way counts as inactive or inconclusive. Potency is the fitted concentration of half-maximal effect.

SMILES	TrxR1 substrate	IDH1 R132H inh	A549 tox	Nrf2 block	rTrxR1 inhibitor	Mito fusion yeast
Cc1ccc(C)c(CSc2nc3ncccc3[nH]2)c1	-14%	0%	-11%	-13%	-11%	nt
O=S(=O)(NC1CCCC1)c1ccc(S(=O)(=O)N2CCc3ccccc32)cc1	0%[57.1 µM]	0%	?	15µM*	25%[57.1 µM]	7%
Cc1ccc(-c2[nH]c3ccccc3c2C(C[N+](=O)[O-])c2ccco2)cc1 (stereo not drawn)	-3%	5%	-21%	?	?	0%
COC1=CC(=O)C=C(OC)C1=O	-23%	19%	-14%	?	32µM*	nt
CCN1CCN(Cc2ccc(NC(=O)c3ccc(C)c(NC(=O)c4cncc(-c5cccs5)c4)c3)cc2C(F)(F)F)CC1	-2%	3%	?	8.2µM*	9%	nt
COC(=O)c1c[nH]c2c1-c1cc(C(=O)OCc3ccccc3)n(S(=O)(=O)c3ccc(C)cc3)c1C(=O)C2=O	3%[11.4 µM]	15%	4.1µM*	4.1µM*	1%[11.4 µM]	nt
Cc1csc2ncnc(N3CCN(C(=O)Nc4ccc(OC(F)(F)F)cc4)CC3)c12	-2%	-2%	?	23µM*	37%	-13%
COc1cc(CNC2CCCC2)cc(Cl)c1OCc1ccccc1Cl	-5%	-2%	?	?	89µM*	-10%
Cc1ccc(S(=O)(=O)N2CCN(CCOc3cccc(C)c3)CC2)cc1	-7%	-2%	-7%	21µM*	5%	16%
CCOCCCNC(=O)C(c1ccc(Cl)cc1)N(Cc1cccs1)C(=O)c1ccc(NC(C)=O)cc1 (stereo not drawn)	3%[2.29 µM]	-16%	-4%	-23%[9.27 µM]	2%[2.29 µM]	nt
CCOc1ccc(NCc2cc3cc(OC)ccc3[nH]c2=O)cc1	2%	7%	-12%	26µM*	-9%	-2%
COCCN(Cc1cc2cc3c(cc2nc1Cl)OCO3)C(=O)Nc1ccccc1OC	10%	4%	13%	6%	23%	7%
Clc1ccccc1CN(Cc1ccccc1)C(c1cccs1)c1nnnn1C1CCCC1 (stereo not drawn)	-5%	-1%	-21%	-37%	-5%	0%
Cc1ccc2oc(=O)c3cnn(CC(=O)N4CCN(c5ccccc5F)CC4)c3c2c1	4%	-8%	-6%	7%	8%	nt
Cc1c(C)c2cccnc2c2ncccc12	5%	-20%	5.8µM*	?	4%	6%
O=[S+]([O-])(c1c(F)cccc1F)N1CCN([S+](=O)([O-])c2csc3ccccc23)CC1	nt	nt	17%	-3%	nt	nt
O=C(Nc1ccc(Cc2ccncc2)cc1)c1ccc(S(=O)(=O)N2CCCC2)cc1	2%[57.1 µM]	-2%	-20%	16µM*	7%[57.1 µM]	-2%
O=c1c2ccccc2cnn1-c1nc2ccccc2[nH]1	15%	15%	-1%	?	10%	1%
CS(=O)(=O)Nc1ccc(N2CCN(c3ccc(C(F)(F)F)cn3)CC2)nc1	14%[57.1 µM]	3%	-7%	7.3µM*	16%	-1%
COc1ccc(NC(=O)c2oc3ccccc3c2NC(=O)c2ccco2)cc1	-3%	-4%	-7%	1.6µM*	10%	0%
Clc1cccc(CON/C=N/c2ncnc3sccc23)c1	-8%	4%	-4%	16µM*	-2%	-24%
Cc1ccc2sc(N(Cc3cccnc3)C(=O)CCOc3ccccc3)nc2c1C	8%[57.1 µM]	4%	-1%	nt	?	nt
COc1ccc(CCNC(=O)c2coc3ccccc3c2=O)cc1	-4%	-1%	-7%	13µM*	2%	24%
CCCCn1c(=O)c2oc3ccccc3c2n(CC(=O)Nc2cc(C)ccc2C)c1=O	8%	10%	-2%	-2%	16%	nt
COc1ccc(OC)c(NC(=O)CN(c2ccccc2OC)S(=O)(=O)c2ccc(C)cc2)c1	7%	5%	-2%	-1%	27%	nt
SMILES	TrxR1 substrate	IDH1 R132H inh	A549 tox	Nrf2 block	rTrxR1 inhibitor	Mito fusion yeast
COc1ccc(NC(=O)CN(C)CC(=O)c2c(C)[nH]c3ccccc23)cc1	0%	2%	-8%	18%	22µM*	3%
O=C(CN1C(=O)/C(=C\C=C\c2ccccc2)SC1=S)Nc1ccc(F)cc1	-12%	-2%	-6%	5%	-20%	3%
COc1cccc(C2=Nn3c(nnc3-c3ccccc3OC)SC2)c1	nt	nt	-4%	22%	nt	nt
Cc1ccc(CN2CCCn3nc(C(=O)NCC(C)c4ccccc4)cc3C2=O)cc1 (stereo not drawn)	1%[57.1 µM]	15%	9%	nt	5%[57.1 µM]	nt
CCOC(=O)c1cc(-c2cccnc2)nn1-c1ccccc1	-7%	-4%	2%	12µM*	-8%	0%
CCOC(=O)c1c(NC(=O)COc2ccc(OC)cc2)sc(C(=O)N(CC)CC)c1C	1%	nt	-22%	23µM*	9%	nt
Cc1ccc(C(=O)NCCC2=CCCCC2)cc1S(=O)(=O)N1CCCCC1	-5%	-1%	?	23µM*	8%	8%
O=C(NCc1ccccc1)[C@]1(C(F)(F)F)C[C@H](CCCO)CCCO1	-10%	nt	3%	-1%	-18%	nt
COC(=O)c1ccc(-n2nnc(-c3nc(-c4ccccc4Cl)no3)c2C)cc1	-2%[57.1 µM]	nt	13%	?	10%[57.1 µM]	nt
COc1cc2c(C(F)(F)F)c(-c3ccsc3)oc(=O)c2cc1OC	-1%	8%	8%	-3%	20%	nt
NS(=O)(=O)c1ccc(S(=O)(=O)N2CCN(c3nc(-c4ccccc4)nc4ccccc34)CC2)cc1	-3%	nt	-12%	23µM*	7%	nt
CCN(Cc1ccccc1)c1ccc(/C=C/c2nccc3ccccc23)cc1	-2%	nt	nt	nt	12%[0.0914 µM]	nt
